UCHL1 inh – blocks human UCHL1 ubiquitin-rhodamine cleavage; P09936; purified UCHL1, Ub-rhodamine cleavage fluorescence; inhibition, % at 20 µM; 0.2% of 47,000 active; AID 1645859
OTUD3 block – human OTUD3 deubiquitinase inhibition | Q5T2D3 | inhibition, % at 25 µM | AID 1645858 | purified OTUD3, Ub-rhodamine fluorescence, 2 h | 0.7% of 47,000 active
USP7 block – human USP7 deubiquitinase inhibition | Q93009 | purified USP7, Ub-rhodamine cleavage fluorescence | inhibition, % at 20 µM | 0.3% of 47,000 active
USP28 inh – blocks human USP28 ubiquitin-rhodamine cleavage; Q96RU2; purified USP28, Ub-rhodamine cleavage fluorescence, 30 min; inhibition, % at 25 µM; 3% of 47,000 active; AID 1645857
USP10 inh – human USP10 deubiquitinase inhibition | 1.1% of 47,000 active | AID 1645856 | Q14694 | inhibition, % at 20 µM | purified USP10, Ub-rhodamine fluorescence, 60 min
* marks the source's active call; other numbers are inactive results. Rows were chosen to be rich in hits. Some 4.2% of all compounds tested hit in one or more screens of this group. Cut-off read from the data, not from the text of the source: active = inhibition above about 30%; inactive = the rest.

SMILES | UCHL1 inh | OTUD3 block | USP7 block | USP28 inh | USP10 inh
N#Cc1ccc(Cc2ncc(C(F)(F)F)cc2Cl)s1 | 3 | 5 | -5 | 60* | 3
Cc1oc(-c2ccc(C(=O)NCC3COCCO3)cc2)nc1CN1CCc2ccccc21 (stereo not given) | -1 | -26 | -3 | 57* | -8
Cc1ccc(-n2nc(C)c3c2NC(=O)CC3C(=O)c2cc3ccccc3o2)cc1 (stereo not given) | -1 | 10 | 3 | 4 | 33*
COc1ccc(NC(=O)Cn2cc(C(=O)c3ccc(OC)cc3)c(=O)c3cc4c(cc32)OCCO4)cc1 | 6 | 4 | 8 | 7 | 6
CN1C[C@H]2CCN(C(=O)c3ccncc3)CC[C@H]2S1(=O)=O | 3 | 6 | 5 | 10 | 0
O=C(Nc1cccc(S(=O)(=O)N2CCCC2)c1)c1ccc2c(=O)n3c(nc2c1)CCCCC3 | 4 | 1 | 0 | 62* | 9
Cc1ccccc1C(=O)NCCn1cc(SCC(=O)N2CCOCC2)c2ccccc21 | -2 | 0 | 2 | 10 | -1
COCCn1cnc2c1c(=O)n(CCOc1ccccc1F)c(=O)n2Cc1ccccc1 | -1 | -9 | -77 | -4 | 0
Cn1c(C(=O)N2CCCCC2c2ncc(Cc3cccc(F)c3)o2)cc(=O)n(C)c1=O (stereo not given) | 1 | 14 | -3 | 9 | 1
O=S(=O)(Nc1ccc(Oc2ccccc2)cc1)c1ccccc1 | 11 | 24 | -9 | 60* | 23
O=C(Nc1ccccc1C(F)(F)F)c1cccc(S(=O)(=O)Nc2cc(C(F)(F)F)ccc2Cl)c1 | 1 | 3 | -1 | 13 | 43*
CN(CC(=O)Nc1ccc(Cl)cc1)c1cnn(-c2nc3ccccc3[nH]2)c(=O)c1Cl | 3 | 4 | 17 | 20 | 25
O=C(NCc1ccco1)c1ccc(Cn2c(SCc3ccccc3)nc3ccncc32)cc1 | 3 | 75* | 59* | 72* | 0
COc1cc(-c2ccno2)ccc1S(=O)(=O)Nc1ccc(C#N)cc1 | 0 | -10 | -3 | -7 | 1
Cc1ccccc1NC(=O)Cn1c(N2CCOCC2)nc2cc(C)n(C)c2c1=O | -1 | 15 | -2 | 10 | -6
COc1cc(C(=O)Nc2ccc(-c3csc(C)n3)cc2)cc(OC)c1OC | 5 | -8 | 0 | 78* | -1
COc1ccc(C(=O)Nc2n[nH]c(C)c2-c2cccc(C)c2)c(OC)c1 | 2 | 10 | 4 | 34* | 9
O=C(Nc1ccccc1-c1nc2ccccc2[nH]1)c1sc2ccccc2c1Cl | 3 | -8 | 32* | -6 | 33*
Cc1ccccc1C(=O)NCCn1cc(SCC(=O)Nc2ccc3c(c2)OCCO3)c2ccccc21 | 4 | 44* | 7 | 57* | 9
COc1cccc2cc(C(=O)Nc3ccc4c(c3)OCCO4)oc12 | 2 | 2 | 1 | 51* | 7
COc1cc(OC)cc(-c2nc(-c3cn(-c4cccc(F)c4)nn3)no2)c1 | 5 | 21 | 8 | 22 | 5
Cc1ccc(C)c(S(=O)(=O)N2CCN(c3ccc4nnc(-c5ccco5)n4n3)CC2)c1 | 45* | 23 | 37* | 46* | 39*
O=C(NCc1ccncc1)C1CC(=O)N(c2ccccc2)C1 (stereo not given) | 1 | -6 | -2 | -4 | 0
CC1CCN(CCNC(=O)c2cc3cn(C4CC4)cc3s2)CC1 | -15 | -53 | -17 | -63 | -7
O=C1NCCCC1Cc1ccc(-c2cccc(C(=O)N3CCc4ccccc4C3)c2)cc1 (stereo not given) | 5 | 0 | -4 | 20 | 6
SMILES | UCHL1 inh | OTUD3 block | USP7 block | USP28 inh | USP10 inh
CC(O)(C(=O)NCCc1nc(-c2ccncc2)n[nH]1)c1ccccc1 (stereo not given) | 0 | 5 | 5 | 11 | 7
COc1cccc(C(=O)NCC(=O)N2CCCc3ccccc32)c1OC | -3 | 1 | 0 | -10 | -1
COc1ccc(OC)c(C2c3[nH]c4ccccc4c3C[C@@H]3C(=O)N(CCCn4ccnc4)CC(=O)N23)c1 (stereo not given in full) | 2 | -5 | -3 | -8 | -6
Cc1cc(NC(=O)Cn2c(=O)n(CC3CCC(C(=O)NCCc4ccccc4)CC3)c(=O)c3ccccc32)n[nH]1 (stereo not given) | 1 | 36* | 14 | 30 | 15
O=C(CCn1c(=O)c2ccccc2n(Cc2ccc(F)cc2Cl)c1=O)NCc1ccco1 | 4 | 19 | -8 | 6 | 40*
COc1ccc(C(=O)Nc2cccc(-c3csc(C)n3)c2)cc1OC | 2 | -16 | -1 | 46* | -1

Screening results deposited in PubChem BioAssay by Buhrlage Lab, Dana-Farber Cancer Institute and Novartis Institutes for BioMedical Research (Cambridge, Mass).
